PLK1 kinase inh – human PLK1 kinase inhibitors, primary screen, biochemical, TR-FRET. Serine/threonine-protein kinase PLK1 (Homo sapiens), P53350. 97,000 tested, 0.53% active. recombinant PLK1 kinase, TR-FRET peptide phosphorylation. inhibition, % at 10 µM;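 active = inhibition of 50% or more in the single-concentration screen; inactive = inhibition below 50%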
Target sequence (P53350 whole entry, looked up): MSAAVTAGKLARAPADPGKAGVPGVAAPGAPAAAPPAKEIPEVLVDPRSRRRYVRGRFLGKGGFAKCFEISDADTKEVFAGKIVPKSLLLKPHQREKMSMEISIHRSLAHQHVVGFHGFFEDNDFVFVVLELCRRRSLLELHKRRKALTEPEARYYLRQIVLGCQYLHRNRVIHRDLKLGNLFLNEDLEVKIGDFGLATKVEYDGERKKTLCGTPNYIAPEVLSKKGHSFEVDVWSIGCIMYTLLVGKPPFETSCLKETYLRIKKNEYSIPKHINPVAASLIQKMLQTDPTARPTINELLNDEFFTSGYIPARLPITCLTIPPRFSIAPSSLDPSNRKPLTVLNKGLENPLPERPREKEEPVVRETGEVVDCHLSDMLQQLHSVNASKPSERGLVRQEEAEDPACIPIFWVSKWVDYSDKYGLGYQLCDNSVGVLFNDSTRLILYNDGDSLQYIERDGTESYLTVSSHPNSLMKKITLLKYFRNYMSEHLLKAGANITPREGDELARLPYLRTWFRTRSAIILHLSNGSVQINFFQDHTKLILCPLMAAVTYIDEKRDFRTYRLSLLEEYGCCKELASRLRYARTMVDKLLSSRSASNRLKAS
PLK1 PBD inh – Plk1 polo box domain binding inhibitors, primary screen, biochemical, fluorescence polarization. Serine/threonine-protein kinase PLK1 (Homo sapiens), P53350. Plk1 PBD phosphopeptide binding. inhibition, %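 (tested at about 20 µM)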. 97,000 tested, 0.13% active; in the data active = inhibition above about 34%, passing the limit was not always enough
CYP2C19 inh – blockers of cytochrome P450 2C19 activity – biochemical, luminescence, ADME assay, primary screen | CYP2C19 Supersomes, luciferin-H EGE luminescence, 30 min | AID 778, 2007 | P33261 | inhibition, % at 5 µM | 96,000 tested, 21% active;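 active = CYP2C19 inhibition above a set limit at 5 µM in the primary screen, cut at about 50% in these data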
CYP2C9 act – human CYP2C9 activators, primary screen, biochemical, luminescence. Cytochrome P450 2C9 (Homo sapiens), P11712. recombinant CYP2C9, luciferin-H conversion; hits give high values; factor 1 = untreated enzyme, 0 = blocked. activation factor at 5 µM. 96,000 tested, 1.4% active. AID 1024, 2008;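 active = activation factor of 2 or more for CYP2C9 at a 5 µM dose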
CYP2C9 inhib – blockers of cytochrome P450 2C9 activity – biochemical, luminescence, ADME assay, primary screen. P11712. inhibition, % at 5 µM. 96,000 tested, 20% active. CYP2C9 Supersomes, luciferin-H conversion;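 active = blocking of liver enzyme CYP2C9 beyond about 50% at 5 µM, limit read from the data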
CYP2C19 act – human CYP2C19 activators, primary screen, biochemical, luminescence; activation factor at 5 µM; 96,000 tested, under 10 active; recombinant CYP2C19, luciferin-H EGE luminescence; hits give high values; 0 = fully inhibited enzyme, 1 = untreated enzyme; Cytochrome P450 2C19 (Homo sapiens), P33261;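 active = activation factor of at least 2 at 5 µM in the primary screen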
Hits are given with their value; - = inactive; . = no result shown. This is a sample that favours compounds with a hit; in the whole collection about 28% have one here.

SMILES	PLK1 kinase inh	PLK1 PBD inh	CYP2C19 inh	CYP2C9 act	CYP2C9 inhib	CYP2C19 act
CC(=O)N1CCc2cc(S(=O)(=O)NC(CC(C)C)C(=O)N3CCc4ccccc4C3)ccc21 (stereo not given)	-	-	-	-	-	-
Cc1ccc2c(c1)c1nc3ccccc3nc1n2CCN1CCOCC1	.	.	-	-	-	-
O=C(O)[C@@H]1CCCC[C@@H]1C(=O)N1CCc2ccccc2C1CN1C(=O)c2ccccc2C1=O (stereo not given in full)	-	-	-	-	-	-
NC(=O)c1ccccc1NS(=O)(=O)c1ccc2c(c1)OCCO2	-	-	76	-	-	-
COc1ccc(-c2oc(/N=C/N3CCOCC3)c(C#N)c2-c2ccc(OC)cc2)cc1	-	-	64	-	90	-
O=c1oc(-c2ccc(F)cc2)nc2ccsc12	-	-	-	-	-	-
COc1cccc(-n2nc(-c3ccnn3-c3ccc(F)cc3)c(=O)n(C)c2=O)c1	-	-	67	-	80	-
CCOc1ccc2nc(SCC(=O)N3CCN(C(=O)c4ccco4)CC3)sc2c1	-	-	-	-	53	-
COc1ccc(S(=O)(=O)Cc2ccc(C(=O)NC3CCCC3)o2)cc1	-	-	-	-	-	-
Cc1ccc(/C=c2\s/c(=C(/C#N)C(=O)N3CCCC3)n(Cc3ccco3)c2=O)s1	.	.	-	-	-	-
CCn1c(CSc2nc3ccccc3s2)nnc1SCC(=O)c1ccc(O)c(O)c1	-	-	-	-	-	-
CC(OC(=O)CCc1nc2ccccc2[nH]c1=O)C(=O)c1ccccc1 (stereo not given)	-	-	95.8	-	66.9	-
CCCCCc1cc(O)c2c(C)cc(=O)oc2c1	-	-	70	-	59	-
Cc1cc(C)c(S(=O)(=O)c2ccccc2)c(Cl)n1	63.9	-	68.8	3.2	-	-
COC(=O)c1ccc(Cl)c(NC(=O)c2ccc(-c3ccccc3)cc2)c1	-	-	-	-	-	-
CC1=C(C(=O)OC(C)C)C(c2cccs2)N2C(=O)C(C)SC2=N1 (stereo not given)	-	-	64.6	-	-	-
Cc1ccc(C)c(N(C)S(=O)(=O)c2cccc3nsnc23)c1	.	.	-	2.3	-	-
O=C(c1cccs1)N1CCN(c2ccc(F)cc2)CC1	-	-	-	-	-	-
CC1CCC2C(C1)c1sc(=O)[nH]c1SC2(C)C (stereo not given)	-	-	-	-	-	-
COCC(=O)Nc1ccc(C)c(Cl)c1	-	-	-	-	-	-
NC(=O)c1ccc(N2CCCCC2)c(N2C(=O)C3CC=CCC3C2=O)c1 (stereo not given)	-	-	50	-	-	-
O=C(C1CCCN(Cc2ccccc2)C1)N1CCc2ccccc2C1 (stereo not given)	-	-	-	-	-	-
CCCn1c(/N=C/c2c[nH]c3ccccc23)nc2ccccc21	-	-	-	-	-	-
O=C(CSc1nc2ccccc2o1)Nc1ccccc1	-	-	63.4	-	-	-
O=C(CN1CCC(NC(=O)c2cccc(F)c2)CC1)NCc1ccccc1F	-	-	-	-	-	-
SMILES	PLK1 kinase inh	PLK1 PBD inh	CYP2C19 inh	CYP2C9 act	CYP2C9 inhib	CYP2C19 act
CCCn1nnnc1NCc1ccccc1OCc1ccc(F)cc1	-	-	87.6	-	89.0	-
COc1cccc(N(CC(=O)NCCSc2ccccc2)S(C)(=O)=O)c1	-	-	93.4	-	56.0	-
CCOC(=O)CSc1nc(N)c(C#N)c(CC(C)C)c1C#N	-	-	-	-	-	-
CCCN(CCC)S(=O)(=O)c1ccc(NS(C)(=O)=O)cc1	-	-	-	-	-	-
OCCOCCNc1ncnc2sc(-c3ccccc3)cc12	-	-	64	-	59	-
Cc1nn(C)c(C)c1S(=O)(=O)N1CCCC(C(=O)NCCc2ccc(Cl)cc2)C1 (stereo not given)	.	.	-	-	-	-
CCOC(=O)c1cccc(NC(=O)CN2C(=O)C3C4C=CC(C4)C3C2=O)c1 (stereo not given)	-	-	-	-	-	-
CC(C)Nc1c(N)c(=O)oc2ccccc12	-	-	-	-	-	-
CCc1ccc(-n2c(CSc3nnnn3-c3ccccc3)nc3ccccc3c2=O)cc1	-	-	-	-	-	-
CC(=O)c1cc2c(cc1NS(=O)(=O)c1ccc(C)cc1)OCO2	-	-	63	-	-	-
Cc1nnc(C)c2c(C)n(C(c3ccccc3)c3ccccc3)c(C)c12	-	-	-	-	56.0	-
CCOC(=O)C(=O)/C(=C\N(C)C)c1onc(-c2ccccc2Cl)c1C(=O)OC	-	-	-	-	66.6	-
CC1(C)N=C(SCC(=O)Nc2ccc(Cl)cc2)C(c2ccc(Cl)cc2)=N1	-	-	-	-	-	-
Cn1c(C(=O)Nc2ccc3c(c2)OCO3)cc2sccc21	-	-	96	-	-	-
CCOC(=O)c1ccc(NC(=O)NC2CC3CCC(C2)N3Cc2nnnn2C(C)(C)C)cc1 (stereo not given)	-	-	-	-	-	-
O=C(CN(Cc1ccco1)C(=O)CCC(=O)Nc1nccs1)NCc1ccccc1	-	-	.	.	.	.
O=C(Cc1ccc(Br)cc1)N1CCN(c2ccccc2)CC1	-	-	99	-	88	-
O=c1ccc(NS(=O)(=O)c2ccc(Cl)cc2)cn1Cc1ccc(Cl)c(Cl)c1	-	-	97	-	90	-
O=S(=O)(c1ccc(F)cc1)N1CCN(c2ncnc3c2cnn3-c2ccccc2)CC1	-	-	-	-	-	-
COc1cc(/C=C(\C#N)c2nc3ccc(C)cc3[nH]2)c([N+](=O)[O-])cc1OC	-	-	-	-	-	-
CCOc1ccc(C(N)=O)cc1OC	-	-	-	-	-	-
Cc1nc(C(=O)Nc2cc(Cl)ccc2Cl)nn1-c1cc(OC(C)C)c(Cl)cc1Cl	-	-	-	-	87	-
CSc1nsc(/C=C/Nc2cccc(Cl)c2)c1C#N	-	-	-	-	65	-
O=C1CC(c2ccc3c(c2)OCO3)CN1 (stereo not given)	-	-	-	-	-	-
CCN(CC)C(=O)N1CCC(NC(=O)c2ccc(C(C)(C)C)cc2)CC1	-	-	-	-	-	-
Cc1ccc(C)c(S(=O)(=O)Nc2ccc3sc(C)nc3c2)c1	-	-	.	.	.	.
